# Legend:
# Assay in all cases: DAPPL (digital affinity profiling via proximity ligation, sequencing); 10 mM Tris-HCl pH 7.5, 50 mM NaCl, 1 mM DTT, 4% glycerol, room temperature, 30 min; GST-TFs on glutathione beads, 16-mer random dsDNA library, 0.1% formaldehyde crosslink after washing; high values mean tight binding
# Details in all cases: protein: recombinant; tags: N-terminal GST; dsDNA, one strand shown
# ETV2 = target: T1, ETV2 (Homo sapiens, UniProt O00321 1-342)
# T1 sequence: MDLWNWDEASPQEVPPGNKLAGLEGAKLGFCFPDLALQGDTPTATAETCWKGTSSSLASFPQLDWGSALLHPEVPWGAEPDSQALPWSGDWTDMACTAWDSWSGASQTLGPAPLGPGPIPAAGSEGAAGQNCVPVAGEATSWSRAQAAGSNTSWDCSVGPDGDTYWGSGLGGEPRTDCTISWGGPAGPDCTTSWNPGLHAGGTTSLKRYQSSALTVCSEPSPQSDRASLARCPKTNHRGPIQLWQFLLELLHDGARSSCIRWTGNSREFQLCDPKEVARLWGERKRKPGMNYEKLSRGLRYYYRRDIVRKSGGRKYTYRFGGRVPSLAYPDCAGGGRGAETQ
# Summary of the method: (§1)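 Binding signal is each hexamer's read frequency for a factor divided by its frequency in the tag-only sample. The factors were GST-fused human transcription factors from yeast, captured on glutathione beads, DNA-barcoded and pooled with that sample. Pools were incubated with 200 nmole of a random double-stranded 16-mer DNA library in Tris/NaCl/DTT/glycerol buffer at room temperature for 30 min, then washed, crosslinked with 0.1% formaldehyde, proximity-ligated with BsaI/T4 ligase (1 h, 37 °C), PCR-amplified and sequenced on an Illumina NextSeq500.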
# ELF3 = target: T2, ELF3 (Homo sapiens, UniProt P78545 1-371)
# T2 sequence: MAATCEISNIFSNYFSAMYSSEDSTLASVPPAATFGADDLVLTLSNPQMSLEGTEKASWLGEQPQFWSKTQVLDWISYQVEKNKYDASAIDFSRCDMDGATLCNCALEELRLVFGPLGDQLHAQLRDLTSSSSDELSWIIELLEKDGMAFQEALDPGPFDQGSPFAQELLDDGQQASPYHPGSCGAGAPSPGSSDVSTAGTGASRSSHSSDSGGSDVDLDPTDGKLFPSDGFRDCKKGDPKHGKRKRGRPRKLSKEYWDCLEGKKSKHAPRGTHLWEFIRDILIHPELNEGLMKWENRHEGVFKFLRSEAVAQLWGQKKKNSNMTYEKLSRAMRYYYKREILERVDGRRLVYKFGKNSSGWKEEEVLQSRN
# Summary of the method: as §1
# ETV1 = ETV1 (Homo sapiens, UniProt P50549 1-477)
# Chain of ETV1 (P50549 whole entry): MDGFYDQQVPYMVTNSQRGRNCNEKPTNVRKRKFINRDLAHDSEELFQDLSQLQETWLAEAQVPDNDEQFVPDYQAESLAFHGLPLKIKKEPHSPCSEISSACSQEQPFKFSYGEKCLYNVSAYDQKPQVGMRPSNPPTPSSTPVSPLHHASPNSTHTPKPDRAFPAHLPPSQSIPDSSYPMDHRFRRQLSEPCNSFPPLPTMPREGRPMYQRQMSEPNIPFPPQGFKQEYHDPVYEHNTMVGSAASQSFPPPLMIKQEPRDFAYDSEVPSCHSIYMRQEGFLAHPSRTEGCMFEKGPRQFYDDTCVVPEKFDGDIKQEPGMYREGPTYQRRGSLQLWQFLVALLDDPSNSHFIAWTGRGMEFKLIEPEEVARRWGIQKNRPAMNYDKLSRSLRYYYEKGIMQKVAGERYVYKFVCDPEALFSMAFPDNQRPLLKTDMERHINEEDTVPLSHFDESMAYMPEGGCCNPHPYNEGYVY
# Summary of the method: as §1
# ERF = target: T3, ERF (Homo sapiens, UniProt P50548 1-548)
# T3 sequence: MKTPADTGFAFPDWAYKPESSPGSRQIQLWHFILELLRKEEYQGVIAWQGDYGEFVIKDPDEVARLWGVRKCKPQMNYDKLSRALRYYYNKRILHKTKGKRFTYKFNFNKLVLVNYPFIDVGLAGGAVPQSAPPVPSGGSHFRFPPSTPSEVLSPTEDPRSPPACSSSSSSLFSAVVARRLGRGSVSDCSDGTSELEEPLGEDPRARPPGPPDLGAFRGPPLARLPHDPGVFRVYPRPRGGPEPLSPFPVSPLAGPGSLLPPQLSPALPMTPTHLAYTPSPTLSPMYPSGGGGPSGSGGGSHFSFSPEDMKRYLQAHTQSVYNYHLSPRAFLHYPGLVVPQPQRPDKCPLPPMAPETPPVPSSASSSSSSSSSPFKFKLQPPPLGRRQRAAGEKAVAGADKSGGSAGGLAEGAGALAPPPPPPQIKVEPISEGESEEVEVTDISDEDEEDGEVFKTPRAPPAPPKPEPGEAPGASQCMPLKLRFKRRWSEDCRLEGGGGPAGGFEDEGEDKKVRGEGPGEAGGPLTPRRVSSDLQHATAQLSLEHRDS
# Summary of the method: as §1
# ETV3L = target: T4, ETV3L (Homo sapiens, UniProt Q6ZN32 1-361)
# T4 sequence: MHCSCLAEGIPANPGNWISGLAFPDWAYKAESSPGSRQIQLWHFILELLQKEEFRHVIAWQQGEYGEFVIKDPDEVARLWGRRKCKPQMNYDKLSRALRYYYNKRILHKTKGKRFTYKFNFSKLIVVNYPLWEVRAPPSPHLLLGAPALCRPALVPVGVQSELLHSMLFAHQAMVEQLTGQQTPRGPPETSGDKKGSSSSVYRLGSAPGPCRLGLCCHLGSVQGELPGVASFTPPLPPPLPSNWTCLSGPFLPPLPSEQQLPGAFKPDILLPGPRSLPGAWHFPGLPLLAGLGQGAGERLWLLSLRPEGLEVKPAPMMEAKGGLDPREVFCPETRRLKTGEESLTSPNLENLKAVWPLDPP
# Summary of the method: as §1
# ETS2 = target: T5, ETS2 (Homo sapiens, UniProt P15036 1-469)
# T5 sequence: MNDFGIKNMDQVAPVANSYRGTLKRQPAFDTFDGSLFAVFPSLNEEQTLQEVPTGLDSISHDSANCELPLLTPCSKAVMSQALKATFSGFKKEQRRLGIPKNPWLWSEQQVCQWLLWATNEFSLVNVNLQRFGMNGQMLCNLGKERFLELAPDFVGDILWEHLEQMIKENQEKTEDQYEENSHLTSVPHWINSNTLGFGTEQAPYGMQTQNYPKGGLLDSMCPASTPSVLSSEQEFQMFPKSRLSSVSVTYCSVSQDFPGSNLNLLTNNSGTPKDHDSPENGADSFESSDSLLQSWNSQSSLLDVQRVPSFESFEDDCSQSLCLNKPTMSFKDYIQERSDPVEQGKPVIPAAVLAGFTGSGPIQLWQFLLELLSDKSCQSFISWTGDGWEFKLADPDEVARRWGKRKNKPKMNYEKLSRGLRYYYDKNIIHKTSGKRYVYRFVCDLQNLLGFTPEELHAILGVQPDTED
# Summary of the method: as §1
# SPDEF = target: T6, SPDEF (Homo sapiens, UniProt O95238 1-335)
# T6 sequence: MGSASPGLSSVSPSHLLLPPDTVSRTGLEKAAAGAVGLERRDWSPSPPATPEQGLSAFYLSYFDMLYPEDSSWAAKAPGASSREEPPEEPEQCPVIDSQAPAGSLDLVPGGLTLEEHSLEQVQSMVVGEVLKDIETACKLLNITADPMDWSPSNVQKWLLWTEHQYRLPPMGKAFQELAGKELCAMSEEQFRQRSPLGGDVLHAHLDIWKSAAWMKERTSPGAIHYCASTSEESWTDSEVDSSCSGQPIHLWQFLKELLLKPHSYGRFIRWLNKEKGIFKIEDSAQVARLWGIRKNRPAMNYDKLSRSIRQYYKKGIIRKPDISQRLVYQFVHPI
# Summary of the method: as §1
# ETV7 = target: T7, ETV7 (Homo sapiens, UniProt Q9Y603 1-341)
# T7 sequence: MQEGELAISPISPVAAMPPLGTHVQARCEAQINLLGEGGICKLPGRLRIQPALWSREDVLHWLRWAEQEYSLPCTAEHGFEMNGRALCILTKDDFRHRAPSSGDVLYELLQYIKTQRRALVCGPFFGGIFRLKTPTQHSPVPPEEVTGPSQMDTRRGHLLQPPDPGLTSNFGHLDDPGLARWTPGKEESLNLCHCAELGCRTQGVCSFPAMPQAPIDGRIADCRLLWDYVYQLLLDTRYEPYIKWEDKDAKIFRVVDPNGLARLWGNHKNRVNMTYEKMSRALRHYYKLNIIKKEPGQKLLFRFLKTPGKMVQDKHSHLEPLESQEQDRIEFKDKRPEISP
# Summary of the method: as §1
# ETV3 = target: T8, ETV3 (Homo sapiens, UniProt P41162-2 1-143)
# T8 sequence: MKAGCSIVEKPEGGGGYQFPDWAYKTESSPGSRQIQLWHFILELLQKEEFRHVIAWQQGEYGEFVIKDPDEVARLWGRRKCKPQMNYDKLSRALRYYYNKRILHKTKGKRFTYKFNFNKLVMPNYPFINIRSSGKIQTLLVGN
# Summary of the method: as §1
# ETV6 = ETV6 (Homo sapiens, UniProt P41212 1-452)
# Chain of ETV6 (P41212 whole entry): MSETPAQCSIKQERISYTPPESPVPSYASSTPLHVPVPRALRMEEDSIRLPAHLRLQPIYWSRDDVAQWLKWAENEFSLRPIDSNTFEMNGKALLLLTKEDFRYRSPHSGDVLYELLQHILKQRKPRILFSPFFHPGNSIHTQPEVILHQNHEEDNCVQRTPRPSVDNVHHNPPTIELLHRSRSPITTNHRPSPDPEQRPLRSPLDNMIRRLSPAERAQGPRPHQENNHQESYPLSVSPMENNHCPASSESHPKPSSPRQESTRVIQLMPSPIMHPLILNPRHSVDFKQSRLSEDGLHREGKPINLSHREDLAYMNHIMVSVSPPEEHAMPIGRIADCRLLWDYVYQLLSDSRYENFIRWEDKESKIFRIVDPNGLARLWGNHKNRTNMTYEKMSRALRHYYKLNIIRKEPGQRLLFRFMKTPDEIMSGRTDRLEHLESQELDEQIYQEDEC
# Summary of the method: as §1
sequence,measurement,setting,value
CGTAAA,binding signal,ETV2,"1.21 fold enrichment (6-mer frequency, TF over GST control)"
same,binding signal,ELF3,"1.12 fold enrichment (6-mer frequency, TF over GST control)"
same,binding signal,ETV1,"1 fold enrichment (6-mer frequency, TF over GST control)"
same,binding signal,ERF,"1.09 fold enrichment (6-mer frequency, TF over GST control)"
same,binding signal,ETV3L,"1.09 fold enrichment (6-mer frequency, TF over GST control)"
same,binding signal,ETS2,"1.14 fold enrichment (6-mer frequency, TF over GST control)"
same,binding signal,SPDEF,"1.09 fold enrichment (6-mer frequency, TF over GST control)"
same,binding signal,ETV7,"1.08 fold enrichment (6-mer frequency, TF over GST control)"
same,binding signal,ETV3,"1.14 fold enrichment (6-mer frequency, TF over GST control)"
same,binding signal,ETV6,"1.17 fold enrichment (6-mer frequency, TF over GST control)"
